Potency data for 40 compounds are collected here from PubChem BioAssay (NCATS).

Where “and” joins values, the source holds several entries; their conditions need not be identical. Identical values can stand only once. Records with an inconclusive call do not appear. Calls of active or inactive are those of the source. Calls follow the shape of the dose curve; as a rule, active = well fitted cell-killing curve with a large enough effect; inconclusive = small, poorly fitted or top-dose-only effect, or effect the other way; inactive = no such curve, though single readings can be large or run the other way.
Potency is read from the fitted curve at half-maximal effect.

The assay in a line: Viability qHTS for spleen associated tyrosine kinase inhibitor (SYKi) drug resistant MV4-11 cells (AID 1963824). Also: nearly all actives have a fitted effect of over 35% in size. Particulars: SYKi-resistant MV4-11 viability, CellTiter-Glo, 72 h; series mostly up to 45 µM. An excerpt:
Department of Medicine, Hematology/Oncology
University Hospital Frankfurt, Germany.
Trials have shown promising clinical activity of the selective SYK inhibitor entospletinib in patients with high expressing HOXA9/MEIS1 acute leukemias. As the development of resistance mechanisms is a common problem in the use of targeted drugs, we performed a chemical library screen to identify drug sensitivities in SYK inhibitor resistant AML cells. […] Glucocorticoids are potent immunosuppressants which work in part by inhibiting the transcription of cytokine genes.
Described herein is a viability screen to look for activity in the SYK inhibitor drug resistant cell line against four NCATS compound libraries (MIPE 5.0, NPC, NPACT, and Kinase) totaling 11372 compounds. Active hits were reacquired for confirmation and further secondary assay testing.
SEQUENCE No. (e.g., 1, 2, 3, etc.); […] (e.g., Cells, Incubation, Reagent, etc.); VALUE; DESCRIPTION.
1; Media; 2uL; white, solid-bottom Corning assay plate.
2; Compounds; 23nL; Echo acoustic dispenser.
3; Cell; 5uL; 500 cells per well.
4: Incubation; 72hr; 37 C, 5% CO2, 95% humidity.
5; Reagent; 3uL; CellTiter-Glo reagent (Promega).
6; Incubation; 10min; room temperature.
7; Detection; Luminescence; ViewLux plate reader (PerkinElmer).
NOTES (numbers refer to Sequence numbers above
1. Quantitative high-throughput screening (qHTS) of small molecule compounds was conducted on drug resistant SYKi MV4-11 cell line.
2. Twenty-three nanoliter of small molecule compounds were added to each assay plates using the Echo acoustic dispenser (Beckman Coulter).
3. Cells were seeded into the assay plates at a final density of 500 cells in 5uL of media per well using the Multidrop Combi dispenser.
4. Plates were covered with stainless steel gasketed lids and incubated for 72 hours at standard cell culture conditions.
5. Viability was assessed by adding 3uL of CellTiter-Glo detection reagent (Promega).
6. Plates were covered with gasket lids and incubated for 10 minutes at room temperature.
7. Luminescence was measured on a ViewLux plate reader (PerkinElmer).
Consider `C[C@H]1[C@H](O)O[C@@H]2O[C@@]3(C)CC[C@H]4[C@H](C)CC[C@@H]1[C@@]24OO3`, for which the Potency was 0.731 µM (active). For the compound `CC(=O)C1=C(O)C=C2Oc3c(C(C)=O)c(O)c(C)c(O)c3[C@]2(C)C1=O`, the Potency entry is “inactive”.

In the case of `Cc1c(O)cccc1C(=O)N[C@@H](CSc1ccccc1)[C@H](O)CN1C[C@H]2CCCC[C@H]2C[C@H]1C(=O)NC(C)(C)C`, the Potency was 13.3 µM (active).

For `COc1cc(/C=C/C(=O)O[C@H]2[C@@H]3C=CO[C@@H](O[C@@H]4O[C@H](CO)[C@@H](O)[C@H](O)[C@H]4O)[C@@H]3[C@@]3(CO)O[C@@H]23)ccc1O`, the Potency entry is “inactive”.

For `CC1CCC2(C(=O)OC3OC(CO)C(O)C(O)C3O)CCC3(C)C(=CCC4C5(C)CC(O)C(O)C(C)(C(=O)O)C5CCC43C)C2C1(C)O` (stereo not given), the Potency entry is “inactive”.

As to `Nc1ccc(F)cc1NC(=O)c1ccc(CNC(=O)/C=C/c2cccnc2)cc1`, the Potency is 0.833 µM (active). As for `CCCCc1ccc2nc(NC(=O)OC)[nH]c2c1`, the Potency is 0.118 µM (active). Under `Nc1nc(O)c(C2=C3C(=Nc4ccccc43)C(=O)NCC2)[nH]1` stands 1.16 µM (active). In the case of `C[C@H]1C[C@H]2[C@@H]3CCC4=CC(=O)C=C[C@]4(C)[C@@]3(Cl)[C@@H](O)C[C@]2(C)[C@@]1(O)C(=O)CO`, the Potency is 13.3 µM (active). Next, `Nc1ncnc2n[nH]c(Nc3ccc(F)cc3)c12`: 6.51 µM (active); `O=C1CC(c2ccc(Cl)cc2)CC(=O)N1`: “inactive”. Next, `CN1CC(=O)N2[C@H](c3ccc4c(c3)OCO4)c3[nH]c4ccccc4c3C[C@@H]2C1=O`: “inactive”. Under `CC[N+](CC)(CC)CCOc1ccc(/C=C/c2ccccc2)cc1` stands “inactive”.

Turning to `Cc1cc(CS(=O)(=O)c2ccccc2)cc(OCc2ccc(CN3CCCC3CO)cc2)c1` (stereo not given), the Potency was 14.6 µM (active). Under `C=C1C(=O)OC[C@H]2C(C(=O)O)=CC3CC(C)(C)C[C@@]132` (stereo not given in full) stands 14.6 µM (active). Regarding `Cn1cc(S(=O)(=O)c2ccc(Cl)cc2)c2cccc(N3CCNCC3)c21`, the Potency was 13 µM (active).

Take `CC(C)C[C@@H]1NC(=O)[C@@H](Cc2ccccc2)NC(=O)C(CCCCCC(=O)C2CO2)NC(=O)[C@@H]2CCCCN2C1=O` (stereo not given in full): the Potency was 0.0126 µM (active). Next, `COc1ccc(N(C(=O)Nc2c(C)cccc2C)c2cc(Nc3ccc(N4CCN(C)CC4)cc3)ncn2)c(OC)c1`: 3.66 µM (active). `C=C[C@@]12COC(=O)C(=C)[C@@H]1[C@@H](O)[C@H](C(=C)C(=O)OC)[C@@H](O)C2`: the Potency result is “inactive”.

Take `CCC(O)C(C)C1CCC(C(C)C(=O)O)O1` (stereo not given): the Potency result was “inactive”. Next, `O=c1[nH]c([C@@H]2CCCN2)nc2c1oc1ccc(Cl)cc12`: 16.4 µM (active); `C=C1[C@@H]2CC[C@@]3(C)[C@H](c4ccoc4)OC(=O)C[C@]13O[C@H]1CC(=O)C(C)(C)[C@H](C(O)C(=O)OC)[C@]12C` (stereo not given in full): “inactive”; `CCN(CC)C(C)CN1c2ccccc2Sc2ccccc21` (stereo not given): “inactive”. Consider `CC1(C)CC[C@]2(C(=O)O)CC[C@]3(C)C(=CCC4[C@@]5(C)CC[C@H](O[C@@H]6O[C@H](C(=O)O)[C@@H](O[C@@H]7OC[C@@H](O)[C@H](O)[C@H]7O)[C@H](O)[C@H]6O)C(C)(C)C5CC[C@]43C)C2C1O` (stereo not given in full), for which the Potency entry was “inactive”. On to `CO[C@@H]1[C@H](N(C)C(=O)c2ccccc2)C[C@H]2O[C@]1(C)n1c3ccccc3c3c4c(c5c6ccccc6n2c5c31)C(=O)NC4`, for which the Potency was 51.7 nM (active) and 59 nM (active). Regarding `CN1CCN(c2cccc(Nc3nc4c(-c5ccc(S(C)(=O)=O)cc5)cccn4n3)c2)CC1`, the Potency was 130 nM (active) and 296 nM (active). Consider `CC(=O)c1cc2c(o1)C(=O)c1ccccc1C2=O`, for which the Potency was 1.32 µM (active). Under `OCC1=CC[C@@H]2C=CO[C@@H](O[C@@H]3O[C@H](CO)[C@@H](O)[C@H](O)[C@H]3O)[C@H]12` stands “inactive”; under `O=c1[nH]c2ccccc2n1CCCN1CCN(C(c2ccccc2)c2ccccc2)CC1`, 11.9 µM (active). Under `CC(NCCc1ccc(O)cc1)C(O)c1ccc(O)cc1` (stereo not given) stands “inactive”; under `CCCc1ncc(C[n+]2ccccc2C)c(N)n1`, “inactive”. For `COc1ccc(CN2CCN(CCCSc3cc(C(C)(C)C)c(O)c(C(C)(C)C)c3)CC2)c(OC)c1OC`, the Potency is 3.48 µM (active). With `C/C=C/C1=CC2=C(CO1)C(=O)C(C)(O)C(OC(=O)c1c(C)cc(OC)cc1O)C2` (stereo not given), the Potency is 4.04 µM (active). Next, `C#C[C@]1(O)CC[C@H]2[C@@H]3CCc4cc(OC)ccc4[C@H]3CC[C@@]21C`: 13.3 µM (active); `COC(=O)c1ccc([C@H]2c3[nH]c4ccccc4c3C[C@H](C(=O)OC)N2C(=O)CCl)cc1`: 0.525 µM (active). Next, `C=C1C[C@]23C[C@H]1CC[C@H]2[C@]1(C)CCC[C@@]2(CO)C(=O)O[C@H]([C@H]21)[C@@H]3O`: “inactive”; `Nc1ccc(/C=C/C(=O)NCc2cc3cc(-c4ccc(C(=O)N5CCC(F)(F)CC5)cc4)cc(-c4ccc(F)cc4)c3o2)cn1`: 0.206 µM (active); `Nc1nc(Nc2ccc(S(N)(=O)=O)cc2)nn1C(=O)c1c(F)cccc1F`: 1.03 µM (active) and 1.48 µM (active). Next, `COc1cc(O[C@@H]2O[C@H](CO[C@H]3OC[C@](O)(CO)[C@H]3O)[C@@H](O)[C@H](O)[C@H]2O)cc(OC)c1O`: “inactive”; `C=C(C)C(=O)OC1[C@@H]2C(=C)C(=O)O[C@@H]2C[C@@H](C)[C@@H]2C=CC(=O)[C@@]12C` (stereo not given in full): 2.86 µM (active).
